Measured values reported in PubChem BioAssay (NCI).
About 79,000 compounds went through this panel and 15% of them were active in at least one assay; those are over-represented in the sample as a whole. Unmarked numbers belong to inactive results. Activity calls are given as the source filed them. Cut-off read from the data, not from the text of the source: active = growth inhibition above about 70%; inactive = the rest. Where a SMILES comes first, the peptide text is derived from it. [ ]: non-standard residue; d: D form. Nva = CCC[CH](N)C(=O)O

Assay: NCI Yeast Anticancer Drug Screen. Data for the rad50 strain (AID 155);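 note: 0% = growth of vehicle-only cultures of the same strain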
Conditions: S. cerevisiae rad50 strain growth inhibition, hits give high values
Protocol: Growth inhibition of yeast strains with defined genetic alterations is measured as a screen for potential anti-cancer activity. Selected strains with alterations in DNA damage repair or cell cycle control were exposed to compounds and growth inhibition was measured relative to vehicle treated controls. The strain used in this assay is rad50

[1] = at 5.0 µM (retest, dose inferred, filed as 0.5)
[2] = at 50.0 µM (retest, dose inferred, filed as 5.0)

Compound	growth inhibition [1]	growth inhibition [2]	growth inhibition (at 50.0 µM)
Cc1ccc(S(=O)(=O)Nc2ccccc2SSc2ccccc2NS(=O)(=O)c2ccc(C)cc2)cc1	46%	69%	57.5%
CCCCCCCCCc1c(O)c(O)c(CCCCCCCCC)c(CCCCCCCCC)c1CCCCCCCCC	1%	27%	54.9%
CCO/C=C1/N=C(c2cc(Cl)cc([N+](=O)[O-])c2)OC1=O	4%	-7%	11.7%
O=C1OC(OC/C(Br)=C(/Br)COC2OC(=O)C(Cl)=C2Cl)C(Cl)=C1Cl (configuration not stated)	93% (active)	99% (active)	99.2% (active)
C=C(CN(C)C)C(=O)c1ccccc1	-5%	4%	56.6%
C=COCCN1CCN(CCCN2c3ccccc3Sc3ccc(C(F)(F)F)cc32)CC1	-4%	99% (active)	99.5% (active)
C=C1CC2(CCS(=O)(=O)c3ccccc32)OC1=O (configuration not stated)	2%	27%	25.6%
O=C(c1ccccc1)C1(C(=O)c2ccccc2)/C(=N\O)C2CCC1C2 (configuration not stated)	7%	93% (active)	6.05%
CCCC(N)C(=O)NC(C(=O)O)C(C)C (configuration not stated) (H-[Nva]-Val-OH; configuration not given here)	-2%	-11%	38.1%
CC(=O)Nc1ccc(/C=N\NC(=O)c2ccco2)cc1	-5%	4%	-7.6%
COc1ccccc1NC(=O)c1ccccc1F	-154%	41%	-2.5%
CC1(Cc2ccccc2)CCCC(C=O)C1=O.[Cu+2] (configuration not stated)	1%	98% (active)	66.5%
CCc1ccc(C(=O)O)cc1	-2%	-2%	2.7%
ClC1=CC(Cl)=C2N=C(C(Cl)(Cl)Cl)N=C3N=C(C(Cl)(Cl)Cl)N=C1N32	29%	80% (active)	99.3% (active)
